High-throughput results (PubChem)
The list is not random: actives were taken first. Their share in the collection is about 7.5%.
RORg inh – ROR gamma (mouse) transcription inhibition; AID 2551; Potency, µM (doses to about 53.6 µM), most hits filed as inhibitors; actives 5.4% (n = 310,000); P51450; Drosophila S2 Gal4-RORgamma UAS-luciferase reporter, 20 h; note: nearly all actives have a fitted effect of over 60% in size
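Compounds are pin-transferred onto Drosophila Schneider cells expressing a copper-inducible Gal4–ROR gamma transactivation domain fusion. After 1 hr, copper sulfate is added to 700 uM final; luciferase is read 20 hr later.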
ELG1 DNA repair – blocks ELG1-dependent DNA repair in HEK293T cells. HEK293T ELG1-luciferase reporter, luminescence, 16 h; DNA damage induced by 5-fluorouridine. Potency, µM (doses to about 46.1 µM), actives largely listed as inhibitors. actives 2.3% (n = 330,000). AID 504467; note: nearly all actives have a fitted effect of over 55% in size
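In this reporter screen, reduction of luminescence relative to DMSO vehicle indicated activity. Compounds and 5-fluorouridine were added together to 2,000 cells per well, incubated for 16 hr at 37 °C, then developed with ONE-Glo.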
Gal4-VP16 FLuc – Gal4-VP16 reporter inhibition counter-screen; actives 3.5% (n = 310,000); AID 2546; Potency, µM (titrated, usually from 53.6 µM), actives largely listed as inhibitors; Drosophila S2 Gal4-VP16 UAS-luciferase, luminescence, 20 h;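 note: Gal4-VP16 expression switched on by copper sulfate through the metallothionein promoter; nearly all actives have a fitted effect of over 50% in size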
B2AR arrestin – beta2AR (human) beta-arrestin recruitment activity | Potency, µM (doses to about 46.1 µM), actives largely listed as activators | P07550 | beta-arrestin recruitment to beta2AR, cell-based reporter | actives 0.02% (n = 330,000); note: nearly all actives have a fitted effect of over 65% in size
Target sequence (P07550 whole entry, looked up): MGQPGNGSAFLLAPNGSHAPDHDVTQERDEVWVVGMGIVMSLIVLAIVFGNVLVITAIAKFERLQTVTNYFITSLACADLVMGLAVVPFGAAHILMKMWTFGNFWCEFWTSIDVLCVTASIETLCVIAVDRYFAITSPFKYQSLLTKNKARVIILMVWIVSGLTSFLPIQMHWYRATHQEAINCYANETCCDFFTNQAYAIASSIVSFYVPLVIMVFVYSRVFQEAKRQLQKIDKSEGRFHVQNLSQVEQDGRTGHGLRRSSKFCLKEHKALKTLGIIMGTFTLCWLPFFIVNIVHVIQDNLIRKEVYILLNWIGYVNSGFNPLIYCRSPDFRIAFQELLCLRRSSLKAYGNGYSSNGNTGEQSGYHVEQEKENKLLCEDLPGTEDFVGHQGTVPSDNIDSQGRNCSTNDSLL
TSHR antag – blocks TSH signaling through the human TSH receptor; P16473; TSHR-expressing cells, TSH-stimulated cAMP HTRF, 2 h; stronger effect = lower value; activity change, negative = inhibition, % at 11.5 µM; actives 0.2% (n = 330,000); AID 504810;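 active = activity change below a set negative limit, meaning inhibition stronger than a set level, cut at about -70% in these data; inconclusive = activity change between two set negative limits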
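Freshly harvested TSHR cells receive pin-tooled compound, then EC80 TSH at 4nM final. After 2 hours at 37 deg C, antibody in lysis buffer and cAMP-d2 are added; 30 minutes at ambient temperature precede the HTRF read.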
Of the large screens only hits and unclear results are named; the others gave an inactive call. Unless noted, calls come from the whole dose curve; as a rule, active = well fitted curve in the direction sought with a large enough effect; inconclusive = small, poorly fitted or top-dose-only effect, or another doubt; inactive = no such curve, though single readings can be large; an effect the other way counts as inactive or inconclusive.

COc1ccc(C2CC(c3ccc(F)cc3)n3nc(NC(=O)c4ccco4)nc3N2)cc1 (stereo not given)	RORg inh 7.1µM, Gal4-VP16 FLuc 13µM
NNc1nnc2c3cc(F)ccc3n(CCc3ccccc3)c2n1	RORg inh inconclusive, ELG1 DNA repair 12µM
CC(=O)OC[C@@H]1O[C@@H](O/N=C2/C[C@@H](O)[C@@H](O)[C@@H]3[C@@H]4C(=O)N(Cc5ccc6c(c5)OCO6)C(=O)[C@H]4CC[C@@H]23)[C@H](OC(C)=O)[C@H](OC(C)=O)[C@@H]1OC(C)=O	none (no result: ELG1 DNA repair, B2AR arrestin, TSHR antag)
CCN(CC)c1ccc(NC2=C(Cl)C(=O)c3ccccc3C2=O)cc1	RORg inh inconclusive, ELG1 DNA repair inconclusive, Gal4-VP16 FLuc 11µM, TSHR antag -93
COc1ccc2[nH]cc(C(O)CN3CCN(c4ccccc4)CC3)c2c1 (stereo not given)	none
CCOC(=O)CN1C(=O)S/C(=C\c2ccc(-c3ccc(C(=O)O)c(Cl)c3)o2)C1=O	none
Oc1ccc(-c2csc(-c3ccccc3)n2)cc1O	ELG1 DNA repair inconclusive, Gal4-VP16 FLuc inconclusive
COC(=O)C1=C(C)N(Cc2ccccc2)C(=S)N[C@H]1c1cccc(F)c1	RORg inh 4.5µM, Gal4-VP16 FLuc 13µM
Cn1c(-c2cccc3ccccc23)n[nH]c1=S	RORg inh 10µM, Gal4-VP16 FLuc inconclusive
COc1ccccc1N(C)S(=O)(=O)c1ccc(C(=O)NCCc2ccc(F)cc2)cc1	ELG1 DNA repair inconclusive
O=C(O)Cc1cccc(OCCCN(Cc2cccc(C(F)(F)F)c2Cl)CC(c2ccccc2)c2ccccc2)c1	Gal4-VP16 FLuc inconclusive (no result: ELG1 DNA repair, B2AR arrestin, TSHR antag)
CCNc1ncc2nc(CCc3ccccc3)c(=O)n(-c3ccccc3)c2n1	none (no result: ELG1 DNA repair, B2AR arrestin, TSHR antag)
CCCCNC(=S)N=Nc1c(O)n(Cc2ccccc2)c2ccccc12	RORg inh 6.31µM, Gal4-VP16 FLuc 6.31µM
CC[N+](CC)(CC)CC[C@](O)(c1ccccc1)C1CCCCC1	none (no result: ELG1 DNA repair, B2AR arrestin, TSHR antag)
Cc1c(NC(=S)NC(=O)c2ccc(-c3ccc(Cl)cc3)o2)cccc1C(=O)O	none
COCc1cc(C)nc(OCC(=O)N/N=C/c2ccc(O)cc2O)c1C#N	ELG1 DNA repair inconclusive
CCCCN(C(=O)c1ccc(S(=O)(=O)N(CC)CC)cc1)c1c(N)n(CCC)c(=O)[nH]c1=O	none
O=C(c1ccccc1)c1ccc(N2CCN(C(=O)c3cccc(F)c3F)CC2)c(F)c1	RORg inh inconclusive, Gal4-VP16 FLuc 12.6µM, TSHR antag inconclusive
O=[N+]([O-])c1ccccc1S(=O)(=O)NCC1CCC(CNCC2CCc3ccccc3C2)CC1 (stereo not given)	RORg inh inconclusive (no result: ELG1 DNA repair, B2AR arrestin, TSHR antag)
COc1ccc(C(=O)/C=C/c2ccc(OC)c(O)c2)c(F)c1	RORg inh 10µM, ELG1 DNA repair inconclusive, Gal4-VP16 FLuc inconclusive
CCCc1ccc(NC(=O)C2CCCN(c3cnccn3)C2)cc1 (stereo not given)	none
COc1ccccc1OCC(=O)NNC(=O)c1cnccn1	RORg inh 11µM
S=c1[nH]nc(-c2ccccc2Br)n1Cc1ccccc1	RORg inh 4.5µM, Gal4-VP16 FLuc 6.3µM
Cc1cc(C)c(NC(=S)N2CCN(c3ccc([N+](=O)[O-])cn3)CC2)cc1C	RORg inh inconclusive
Oc1c(N=NC(=S)Nc2ccccc2F)c2ccccc2n1Cc1ccccc1Cl	RORg inh 2.24µM, Gal4-VP16 FLuc 6.31µM
Nc1ccccc1SC/C=C/CSc1ccccc1N	none
COc1ccc(S(=O)(=O)N2CCC(C(=O)N(C)Cc3ccc(C)o3)CC2)cc1OC	ELG1 DNA repair 16µM (no result: RORg inh, Gal4-VP16 FLuc)
COc1ccccc1C1c2ccc3ccccc3c2Oc2ncn(CCN(C)C)c(=N)c21 (stereo not given)	RORg inh 10µM, ELG1 DNA repair inconclusive
COc1cc(NC(=O)C/C(C)=N/NC(=O)C2CCCCC2)c(OC)cc1Cl	none
Clc1nc(Cl)nc(NCCC2=CCCCC2)n1	none
COc1cccc(CNC(=O)CN2C(=O)CSc3ccc(S(=O)(=O)N4CCOCC4)cc32)c1	TSHR antag -140
CCc1ccc(OCc2cccc(C(=O)N/N=C\c3cnn(C)c3C)c2)cc1	ELG1 DNA repair inconclusive (no result: RORg inh, Gal4-VP16 FLuc)
COc1cc(NC(=S)Nc2ncccc2C)cc(OC)c1OC	RORg inh 12.6µM
CCC(=O)N(C1=C(NC(C)C)C(=O)c2ccccc2C1=O)C(C)C	RORg inh 10µM, ELG1 DNA repair inconclusive, Gal4-VP16 FLuc inconclusive
NS(=O)(=O)c1ccc(CCNCc2cc(Br)ccc2OCc2ccccc2)cc1	RORg inh inconclusive, Gal4-VP16 FLuc 15.8µM
CCOc1ccccc1OCC(=O)Nc1cccc(S(=O)(=O)NC2=NCCCCC2)c1	ELG1 DNA repair inconclusive (no result: RORg inh, Gal4-VP16 FLuc)
O=C(NCc1cccs1)c1cc(-c2ccc(O)cc2)on1	RORg inh inconclusive, ELG1 DNA repair inconclusive
Cc1ccc(-c2cc(C(F)(F)F)n3ncc(C(=O)N4CCN(C)CC4)c3n2)cc1	ELG1 DNA repair 9.2µM
CCC(=O)Nc1ccc(-c2nnc(-c3ccccc3)o2)cc1	RORg inh inconclusive, ELG1 DNA repair inconclusive, Gal4-VP16 FLuc inconclusive
Cn1c(=O)c2c(nc(NCc3cccnc3)n2Cc2ccc(Cl)cc2)n(C)c1=O	ELG1 DNA repair 20.6µM
CCOc1cc(C(=O)NC2CC(C)(C)NC(C)(C)C2)cc(OCC)c1OCC	ELG1 DNA repair inconclusive
OC(COCC(F)(F)C(F)(F)C(F)(F)C(F)F)Cn1c2ccccc2c2ccccc21 (stereo not given)	RORg inh inconclusive, Gal4-VP16 FLuc 5µM
CC12COC3(C(=O)Nc4ccccc4F)CC1CCC32C (stereo not given)	RORg inh 10µM
Cc1cccc(C)c1NC(=S)NC(=O)CCc1ccccc1	RORg inh 2.8µM, Gal4-VP16 FLuc 10µM
Cc1ccc(Nc2nc(N3CCOCC3)nc(N3CCOCC3)n2)cc1	ELG1 DNA repair inconclusive
O=C1[C@@H]2Cc3c([nH]c4ccccc34)C(c3cccc(Br)c3)N2C(=O)CN1C1CCN(Cc2ccccc2)CC1 (stereo not given in full)	RORg inh inconclusive, ELG1 DNA repair inconclusive, Gal4-VP16 FLuc inconclusive
C=CCCCCCCC=C	none (no result: ELG1 DNA repair, B2AR arrestin, TSHR antag)
CCOc1ccc(NC(=S)Nc2ccccc2C2CC2)cc1	RORg inh 2.82µM, Gal4-VP16 FLuc 11.2µM
CC(=O)c1ccc(-c2ccc(/C=C(/Sc3n[nH]c(C)n3)C(=O)O)o2)cc1	RORg inh 5.62µM, Gal4-VP16 FLuc inconclusive
Cc1cccc(N2CN(Cc3ccco3)CNC2=S)c1C	RORg inh 7.1µM, Gal4-VP16 FLuc 11µM
COc1ccc(/C=C(/NC(=O)c2ccccc2)c2nc3ccccc3[nH]2)cc1OC	none
COc1ccc(S(=O)(=O)N(Cc2ccccc2)Cc2nc3ccccc3c(=O)[nH]2)cc1	RORg inh 13µM, ELG1 DNA repair inconclusive, Gal4-VP16 FLuc 11µM
CC(OC(=O)CCc1nc2ccccc2c(=O)[nH]1)C(=O)Nc1ccc2c(c1)OCO2 (stereo not given)	none
C=CCNC(=S)Nc1ccc(Br)cc1F	RORg inh 15.8µM, Gal4-VP16 FLuc inconclusive
CC(C)N1C(=O)S/C(=C\c2ccc(-c3ccc(Cl)c(C(=O)O)c3)o2)C1=O	RORg inh inconclusive, ELG1 DNA repair inconclusive, Gal4-VP16 FLuc 2.5µM
